The text below walks through data of PubChem BioAssay (NCATS).

Test [1] deals with Lysosomal acid glucosylceramidase (Homo sapiens) (UniProt P04062). The test can be described thus: Glucocerebrosidase-p2 (AID 348; in the data active = potency below about 10 µM; also: potency is read from the fitted curve at half-maximal effect). The conditions noted are these: purified GBA, blue fluorogenic substrate, 40 min. The gist of the method: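 Normal human glucocerebrosidase (0.2 nM) with blue fluorogenic substrate (80 uM final) in citrate/phosphate pH 5.9 with 10mM sodium taurocholate, 0.01% tween-20; 40 min RT, NaOH/glycine stop; fluorescence Ex 365/Em 440; AC50 from a titration from 0.6 nM upwards.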
Lysosomal acid glucosylceramidase (Homo sapiens), sequence (P04062 whole entry, looked up): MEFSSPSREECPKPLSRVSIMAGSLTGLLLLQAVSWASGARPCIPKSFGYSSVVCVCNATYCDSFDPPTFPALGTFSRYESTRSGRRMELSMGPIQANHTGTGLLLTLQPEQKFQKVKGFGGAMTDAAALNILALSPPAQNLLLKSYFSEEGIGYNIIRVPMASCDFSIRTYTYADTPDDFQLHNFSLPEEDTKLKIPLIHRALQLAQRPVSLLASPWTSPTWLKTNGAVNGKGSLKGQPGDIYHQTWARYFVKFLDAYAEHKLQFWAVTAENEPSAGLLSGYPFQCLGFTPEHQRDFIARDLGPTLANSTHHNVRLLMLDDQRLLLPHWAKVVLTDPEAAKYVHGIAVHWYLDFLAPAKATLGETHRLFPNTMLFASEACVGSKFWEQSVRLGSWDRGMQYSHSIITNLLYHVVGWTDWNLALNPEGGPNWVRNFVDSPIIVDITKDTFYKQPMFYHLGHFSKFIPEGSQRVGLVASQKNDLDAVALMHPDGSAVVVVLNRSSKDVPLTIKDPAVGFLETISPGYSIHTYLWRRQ

Test [2] can be described thus: AP1 Signaling Pathway (AID 357).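 Also: ME-180 reporter cells stimulated with EGF at its EC50 level; % is scaled to controls: 0 for no effect and ±100 for the full control effect.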 The conditions noted are these: ME-180 AP-1-bla reporter, EGF-induced, beta-lactamase ratio, 5 h; at 7.69 µM (top of the series) unless noted. In a few lines: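 Modulation of EGF-driven AP-1 transcription was assessed with a beta-lactamase reporter in ME-180 cells. Compound and EC50 EGF were co-incubated 5 hours at 37 °C before 2.5-hour CCF4 loading at room temperature and dual-emission reading.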

Test [3] has as its target Cytochrome P450 1A2 (Homo sapiens) (UniProt P05177). Briefly: p450-cyp1a2 (AID 410; calls by dose curve; also: potency is read from the fitted curve at half-maximal effect;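 as to activity change, negative = inhibition: -100% = full effect of reference inhibitor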). The note with it: recombinant CYP1A2, luciferin-ME demethylation, luminescence; series mostly up to 57 µM. The gist of the method:
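Luminescent demethylation readout: Luciferin-ME (100uM, equal to Km) turned over by 20nM CYP1A2 for 60 min at room temperature after NADPH regeneration addition, following 10 min compound preincubation. Normalization used 57 uM furafylline as full inhibition.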

Test [4] can be described thus: NFAT Signaling Pathway (AID 444).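 Also: carbachol stimulus at about its EC50 of 1 µM final; % is scaled to controls: 0 for no effect and ±100 for the full control effect.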 The conditions noted are these: Jurkat NFAT-bla M1, carbachol, beta-lactamase ratio, 5 h; at 7.69 µM (top of the series) unless noted. In a few lines: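 Read-out: CCF4 FRET ratio (460 nm/530 nm) after 1 h RT dye loading, used for %activity and AC50 from titration series. Cells: Jurkat NFAT-β-lactamase/M1 line, treated with compound plus 1 uM carbachol for 5 h, 37 °C.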

The nature of test [5]: Stat Signaling Pathway (AID 446).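 Also: ME-180 cervical cancer cells given 40 pM IL-6 alongside compound; SIE-controlled beta-lactamase reporter measured as 460/530 nm FRET emission ratio; % is scaled to controls: 0 for no effect and ±100 for the full control effect.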 The conditions noted are these: ME-180 (cervical carcinoma) SIE beta-lactamase reporter, IL-6 stimulated, 5 h; at 7.69 µM (top of the series) unless noted. The gist of the method:
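Overnight-plated ME-180 cells bearing a STAT Inducible Element beta-lactamase reporter; 5 h co-exposure to compound and 40 pM IL-6; values normalized to 300 pM IL-6 and 125 nM JAK inhibitor controls.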

For test [6], the target named is Glucocorticoid receptor (Homo sapiens) (UniProt P04150). The test can be described thus: GR-EFC Redistribution (AID 451; calls by dose curve; also: potency is read from the fitted curve at half-maximal effect). The note with it: CHO-K1 GR-EFC translocation, beta-gal luminescence, 2 h. In a few lines: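 Translocation of GR-ED fusion to nuclear EA restores b-gal, read by luminescence after 1 h room-temperature detection. Engineered CHO-K1 biosensor cells, 1,000/well, exposed 2 h at 37 C to titrations up to 46 uM final.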
Glucocorticoid receptor (Homo sapiens), sequence (P04150 whole entry, looked up, the tested form may be a part): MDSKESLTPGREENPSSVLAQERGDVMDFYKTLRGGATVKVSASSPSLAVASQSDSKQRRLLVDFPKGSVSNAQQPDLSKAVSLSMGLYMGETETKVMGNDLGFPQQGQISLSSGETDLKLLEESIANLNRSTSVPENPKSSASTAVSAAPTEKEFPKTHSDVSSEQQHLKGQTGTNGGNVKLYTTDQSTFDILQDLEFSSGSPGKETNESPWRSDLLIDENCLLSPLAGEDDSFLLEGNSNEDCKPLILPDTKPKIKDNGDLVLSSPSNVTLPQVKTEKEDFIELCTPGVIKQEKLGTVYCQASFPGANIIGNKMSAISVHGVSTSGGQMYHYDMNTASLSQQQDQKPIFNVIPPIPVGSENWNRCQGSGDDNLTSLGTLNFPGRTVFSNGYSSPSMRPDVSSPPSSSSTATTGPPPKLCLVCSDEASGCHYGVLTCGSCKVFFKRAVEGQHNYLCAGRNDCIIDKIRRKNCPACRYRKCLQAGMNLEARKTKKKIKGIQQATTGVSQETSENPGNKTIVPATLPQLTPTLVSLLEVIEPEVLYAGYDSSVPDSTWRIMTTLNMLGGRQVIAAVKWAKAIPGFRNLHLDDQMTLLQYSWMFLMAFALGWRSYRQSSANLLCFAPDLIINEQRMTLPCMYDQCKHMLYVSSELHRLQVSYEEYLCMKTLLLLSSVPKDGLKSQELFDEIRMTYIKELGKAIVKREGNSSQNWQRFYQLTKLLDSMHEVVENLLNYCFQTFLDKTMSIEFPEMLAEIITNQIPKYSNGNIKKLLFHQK

The target in test [7] is Mitogen-activated protein kinase 10 (Mus musculus) (UniProt Q61831). Briefly: JNK3 AlphaScreen Assay (AID 530).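 Also: kinase came from lysate of stimulated human HepG2 cells; signal reports phosphorylation of biotinylated GST-cJun 1-79 at Ser73 with 10 µM ATP; % is scaled to controls: 0 for no effect and ±100 for the full control effect.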 The conditions noted are these: JNK3 lysate, c-Jun phosphorylation; series mostly up to 57.1 µM. The gist of the method: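 qHTS titrations with 15 min compound pre-incubation before adding ATP (10 uM final). Read-out: AlphaScreen of Ser73-phosphorylated biotin-GST-cJun using HepG2 lysate JNK3 activated by IL-1β and TNFα.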
A general note: Alpha assays give light when donor and acceptor beads are brought close together.

Test [8] has as its target 3',5'-cyclic-AMP phosphodiesterase 4B (Homo sapiens) (UniProt Q07343). Briefly: qHTS Assay for Inhibitors of PDE-IV (AID 607; active = well fitted activation curve with a large enough effect in the main read-out, with a control signal flat, not every such curve was filed as active; also: % of control where 0% means no effect). The conditions noted are these: HEK293 ACTOne CNG channel cells, membrane potential fluorescence; series mostly up to 22.9 µM. In a few lines:
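Live HEK293 cells with a modified cyclic nucleotide-gated (CNG) channel report intracellular cAMP via membrane-potential dye fluorescence (ex 535/em 590 nm). Endogenous PDE-IV was targeted. Compounds were tested at up to 22.9 uM final; RO 20-1724 100 uM served as control.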
For orientation: Quantitative high-throughput screening tests each substance at several concentrations.

The nature of test [9]: Primary qHTS for small molecule stabilizers of the endoplasmic reticulum resident proteome: Secreted ER Calcium Modulated Protein (SERCaMP) assay (AID 1508630; active = well fitted curve in the direction sought with a large enough effect; an effect the other way counts as inactive or inconclusive; also: % is scaled to controls: 0 for no effect and ±100 for the full control effect). The note with it: SH-SY5Y GLuc-SERCaMP (Gaussia luciferase released on ER calcium loss) secretion, thapsigargin, luminescence; series mostly up to 38.4 µM. In a few lines: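 The SH-SY5Y reporter protocol was run at 3 concentrations up to 38.3 uM (primary) or 11 concentrations (follow-up): 16 h compound, 100 nM thapsigargin for 4 h, then extracellular luciferase luminescence.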

The target of test [10] is Cytochrome P450 3A4 (Homo sapiens) (UniProt P08684). The test can be described thus: qHTS Assay for Inhibitors and Substrates of Cytochrome P450 3A4 (AID 884; active = well fitted curve in the direction sought with a large enough effect; an effect the other way counts as inactive or inconclusive; also: % is scaled to controls: 0 for no effect and ±100 for the full control effect; nearly all actives have a fitted effect of over 50% in size). The conditions noted are these: recombinant CYP3A4, Luciferin-PPXE luminescence; series mostly up to 57.1 µM. In a few lines:
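Luminescent readout of luciferin produced by CYP3A4 (20 nM) dealkylation of Luciferin-PPXE, 25 uM (its KM). NADPH-driven reaction ran 60 min at RT after 10 min compound preincubation; data scaled to 57 uM ketoconazole as 100% inhibition.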

The target is the same in test [11]. The test can be described thus: qHTS Assay for Activators of Cytochrome P450 3A4 (AID 885; active = well fitted curve in the direction sought with a large enough effect; an effect the other way counts as inactive or inconclusive; also: nearly all actives have a fitted effect of over 65% in size; also: potency is read from the fitted curve at half-maximal effect). The conditions noted are these: recombinant CYP3A4, Luciferin-PPXE luminescence, 60 min; series mostly up to 57.1 µM. In a few lines: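 Using 20nM recombinant human CYP3A4 in potassium phosphate (200mM), substrate Luciferin-PPXE at 25uM, luminescent luciferin detection followed a 60-min RT NADPH reaction; data scaled to 57 uM ketoconazole.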

SMILES strings stand for the structures. A number with no mark means an inactive call. Results filed as inconclusive are left out. Calls of active or inactive are those of the source. Unless noted, calls follow the shape of the dose curve; as a rule, active = well fitted curve in either direction with a large enough effect (not every such curve was filed as active); inconclusive = small, poorly fitted or top-dose-only effect, or another doubt; inactive = flat fitted curve, though single readings scatter.

Cytochrome P450 1A2 (Homo sapiens), sequence (P05177 whole entry, looked up): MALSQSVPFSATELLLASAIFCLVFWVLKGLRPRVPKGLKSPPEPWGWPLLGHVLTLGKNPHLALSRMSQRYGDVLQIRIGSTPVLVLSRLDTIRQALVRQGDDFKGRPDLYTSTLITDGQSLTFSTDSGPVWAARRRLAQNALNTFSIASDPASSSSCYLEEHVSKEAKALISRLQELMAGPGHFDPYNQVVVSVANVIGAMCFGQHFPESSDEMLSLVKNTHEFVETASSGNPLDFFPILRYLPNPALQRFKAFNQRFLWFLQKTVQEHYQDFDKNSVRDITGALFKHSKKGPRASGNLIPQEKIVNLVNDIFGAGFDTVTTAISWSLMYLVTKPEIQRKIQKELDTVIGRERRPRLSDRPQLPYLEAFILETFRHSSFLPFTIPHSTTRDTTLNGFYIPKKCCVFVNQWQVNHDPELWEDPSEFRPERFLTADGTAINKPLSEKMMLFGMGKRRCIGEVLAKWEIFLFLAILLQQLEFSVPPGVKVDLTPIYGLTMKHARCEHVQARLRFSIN
Cytochrome P450 3A4 (Homo sapiens), sequence (P08684 whole entry, looked up): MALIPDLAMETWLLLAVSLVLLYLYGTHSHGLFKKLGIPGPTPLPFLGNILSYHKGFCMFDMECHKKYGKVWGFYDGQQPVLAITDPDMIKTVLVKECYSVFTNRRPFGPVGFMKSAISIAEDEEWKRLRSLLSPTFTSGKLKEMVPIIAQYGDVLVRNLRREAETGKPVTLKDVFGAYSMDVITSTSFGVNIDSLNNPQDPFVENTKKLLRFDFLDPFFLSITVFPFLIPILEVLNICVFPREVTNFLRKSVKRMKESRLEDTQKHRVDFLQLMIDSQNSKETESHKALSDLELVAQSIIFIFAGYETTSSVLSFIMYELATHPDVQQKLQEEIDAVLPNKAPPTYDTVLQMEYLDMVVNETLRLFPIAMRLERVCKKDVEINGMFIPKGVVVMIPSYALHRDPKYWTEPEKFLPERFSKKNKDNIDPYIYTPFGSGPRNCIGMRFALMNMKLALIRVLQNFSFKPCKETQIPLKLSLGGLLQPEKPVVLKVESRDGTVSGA
3',5'-cyclic-AMP phosphodiesterase 4B (Homo sapiens), sequence (Q07343 whole entry, looked up): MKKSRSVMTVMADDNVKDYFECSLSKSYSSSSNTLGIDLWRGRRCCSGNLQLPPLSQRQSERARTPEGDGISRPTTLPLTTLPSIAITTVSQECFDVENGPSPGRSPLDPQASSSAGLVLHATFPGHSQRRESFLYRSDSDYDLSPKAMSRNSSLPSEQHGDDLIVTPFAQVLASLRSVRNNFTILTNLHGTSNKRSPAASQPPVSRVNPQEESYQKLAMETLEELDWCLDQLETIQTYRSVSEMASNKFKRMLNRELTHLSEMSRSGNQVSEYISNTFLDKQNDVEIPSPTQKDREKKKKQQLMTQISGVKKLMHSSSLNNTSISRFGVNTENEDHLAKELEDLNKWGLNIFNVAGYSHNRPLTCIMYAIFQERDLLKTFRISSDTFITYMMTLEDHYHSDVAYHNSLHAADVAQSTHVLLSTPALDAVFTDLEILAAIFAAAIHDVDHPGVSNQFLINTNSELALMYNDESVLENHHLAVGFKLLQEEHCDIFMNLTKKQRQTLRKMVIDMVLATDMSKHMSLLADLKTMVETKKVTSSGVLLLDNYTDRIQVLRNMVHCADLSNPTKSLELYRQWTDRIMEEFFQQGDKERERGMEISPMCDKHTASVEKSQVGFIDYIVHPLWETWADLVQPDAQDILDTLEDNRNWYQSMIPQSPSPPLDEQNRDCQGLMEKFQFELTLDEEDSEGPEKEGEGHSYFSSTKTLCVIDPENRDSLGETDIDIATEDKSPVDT

With `COC(=O)N1CCC2(CCCN(C(=O)Nc3ccccc3)C2)CC1`, the results for the Potency in test [1] and in [6] were more than 11.4 µM and more than 46 µM, respectively. Moreover, the activity change, negative = inhibition in test [2] was -8.56%; in [4], 8.44%. The Potency entry in [3], in test [7] and in [8] was “inactive” throughout. Moreover, the activity, negative = inhibition in test [5] is -0.296%. In test [9], the result was inactive.
Regarding `COc1ccc(NC(=O)N2CCC3(CC2)CCN(C(=O)c2cccn2C)CC3)cc1`, the Potency in [1] is more than 11.4 µM; in test [6] it was more than 46 µM. The activity change, negative = inhibition in [2] is -7.7%; in [4], -0.784%. The Potency entry in [3], in [7], in [8] and in test [10] was “inactive” in each case. The activity, negative = inhibition in test [5] was 2.55%. Also, the result in test [9] was inactive.
Turning to `COC(=O)N1CCC2(CC1)CN(C(=O)Nc1cccc(F)c1)C2`, the figures for the Potency in test [1] and in test [6] were more than 11.4 µM and more than 46 µM, respectively. The results for the activity change, negative = inhibition in [2] and in [4] were -2.84% and 0.322%, respectively. Also, the Potency result in test [3], in test [7] and in [8] was “inactive” throughout. Besides, the activity, negative = inhibition in test [5] is -2.22%. Also, the outcome in test [9] was inactive.
For `COc1ccc(C(=O)N2CCC3(CC2)CCN(c2ncccn2)CC3)cc1`, the figures for the Potency in test [1], in test [6] and in test [11] were more than 11.4 µM, more than 46 µM and 5.01 µM (active), respectively. The activity change, negative = inhibition is 3.18% in test [2] and 0.535% in [4]. Also, the Potency entry in test [3], in test [7], in [8] and in test [10] was “inactive” throughout. Besides, the activity, negative = inhibition in test [5] was 4.32%. Moreover, the outcome in test [9] was inactive.
Take `COc1ccc(NC(=O)N2CCC3(CC2)CCN(C(=O)c2ccco2)CC3)cc1`: the results for the Potency in test [1], in test [3] and in [6] were more than 11.4 µM, 20 µM (active) and more than 46 µM, respectively. Moreover, the activity change, negative = inhibition in [2] was -4.61%; in test [4], 3.53%. Besides, the activity, negative = inhibition in test [5] was -1.71%. For the same compound, the Potency entry in test [7] and in [8] was “inactive” throughout. In addition, the result in test [9] was inactive.
On to `O=C(c1cnccn1)N1CCC2(CCCN(c3ncccn3)C2)CC1`, for which the Potency in test [1] was more than 11.4 µM; in test [6], more than 46 µM. In addition, the activity change, negative = inhibition is -8.6% in [2] and 13.2% in test [4]. Also, the Potency result in [3], in [7] and in test [8] was “inactive” each time. Besides, in test [5], the activity, negative = inhibition was -0.387%. Moreover, the outcome in test [9] was inactive.
For the compound `O=C(Nc1ccccc1)N1CC2(CCN(C(=O)c3cnccn3)CC2)C1`, the Potency in [1] is more than 11.4 µM; in test [3], 20 µM (active); in test [6], more than 46 µM. Moreover, the activity change, negative = inhibition was -11.2% in [2] and 4.45% in test [4]. Moreover, the activity, negative = inhibition in test [5] was 2.96%. Further, the Potency result in test [7] and in test [8] was “inactive” each time. For the same compound, the result in [9] was inactive.
Take `COc1ccc(NC(=O)N2CCC3(CC2)CCN(C(=O)c2ccncc2)CC3)cc1`: the Potency is more than 11.4 µM in test [1], 25.1 µM (active) in test [3] and more than 46 µM in test [6]. For the same compound, the results for the activity change, negative = inhibition in [2] and in test [4] were -0.635% and 3.85%, respectively. The activity, negative = inhibition in test [5] was 4.58%. Further, the Potency entry in test [7], in [8] and in [11] was “inactive” each time. In addition, the result in test [9] was inactive.
